# Experimental data as given in publication PMC7862700, “An all-to-all approach to the identification of sequence-specific readers for epigenetic DNA modifications on cytosine”.
# What was measured:
# Experiment in all cases: DAPPL (digital affinity profiling via proximity ligation, sequencing); 10 mM Tris-HCl pH 7.5, 50 mM NaCl, 1 mM DTT, 4% glycerol, room temperature, 30 min; GST-TFs on glutathione beads, 16-mer random dsDNA library, 0.1% formaldehyde crosslink after washing; high values mean tight binding
# FEV = target: T1, FEV (Homo sapiens, UniProt Q99581 1-238); details: protein: recombinant; tags: N-terminal GST; dsDNA, one strand shown
# T1 sequence: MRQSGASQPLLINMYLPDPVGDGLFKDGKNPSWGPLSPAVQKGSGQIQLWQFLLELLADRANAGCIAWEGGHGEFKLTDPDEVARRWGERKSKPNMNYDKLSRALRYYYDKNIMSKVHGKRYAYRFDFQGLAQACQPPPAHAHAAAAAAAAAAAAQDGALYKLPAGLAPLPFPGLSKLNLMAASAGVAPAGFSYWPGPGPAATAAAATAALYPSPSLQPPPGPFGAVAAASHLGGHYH
# Summary of the method: (§1)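 Human transcription factors fused to GST were expressed in yeast, captured on glutathione beads, given DNA barcodes and pooled with a GST-only negative control. Pools were incubated with 200 nmole of a 16-mer random double-stranded DNA library in Tris/NaCl/DTT/glycerol buffer at room temperature for 30 min. They were then washed, crosslinked with 0.1% formaldehyde, proximity-ligated (BsaI/T4 ligase, 1 h, 37 °C), PCR-amplified and sequenced on an Illumina NextSeq500. Binding signal is each 6-mer's read frequency for a factor divided by its frequency for the GST control.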
# ETV5 = ETV5 (Homo sapiens, UniProt P41161 1-510); details: protein: recombinant; tags: N-terminal GST; dsDNA, one strand shown
# Summary of the method: as §1
# HSF1 = HSF1 (Homo sapiens, UniProt Q00613 1-529); details: protein: recombinant; tags: N-terminal GST; chain copies: 3; dsDNA, one strand shown
# Summary of the method: as §1
# SPIC = target: T2, SPIC (Homo sapiens, UniProt Q8N5J4 1-248); details: protein: recombinant; tags: N-terminal GST; dsDNA, one strand shown
# T2 sequence: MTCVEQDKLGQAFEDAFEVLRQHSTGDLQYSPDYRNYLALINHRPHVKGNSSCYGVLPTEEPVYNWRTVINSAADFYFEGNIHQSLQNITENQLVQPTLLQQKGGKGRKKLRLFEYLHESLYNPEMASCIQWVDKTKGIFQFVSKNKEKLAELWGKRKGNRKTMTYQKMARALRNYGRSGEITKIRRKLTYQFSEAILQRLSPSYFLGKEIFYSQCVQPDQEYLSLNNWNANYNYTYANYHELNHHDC
# Summary of the method: as §1
# ELF4 = ELF4 (Homo sapiens, UniProt Q99607 1-663); details: protein: recombinant; tags: N-terminal GST; dsDNA, one strand shown
# Summary of the method: as §1
# ELK4 = target: T3, ELK4 (Homo sapiens, UniProt P28324-2 1-405); details: protein: recombinant; tags: N-terminal GST; dsDNA, one strand shown
# T3 sequence: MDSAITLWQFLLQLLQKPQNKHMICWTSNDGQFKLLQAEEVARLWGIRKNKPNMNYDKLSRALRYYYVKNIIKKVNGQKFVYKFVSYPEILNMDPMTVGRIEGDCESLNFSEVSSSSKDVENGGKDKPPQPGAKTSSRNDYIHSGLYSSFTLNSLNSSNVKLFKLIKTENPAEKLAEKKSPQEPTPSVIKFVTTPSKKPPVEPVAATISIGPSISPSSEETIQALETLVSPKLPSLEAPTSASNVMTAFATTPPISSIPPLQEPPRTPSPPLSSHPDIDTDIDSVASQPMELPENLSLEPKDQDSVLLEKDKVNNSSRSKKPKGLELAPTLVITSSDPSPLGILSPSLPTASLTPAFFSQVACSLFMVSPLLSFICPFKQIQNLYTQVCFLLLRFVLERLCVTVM
# Summary of the method: as §1
# ETV2 = target: T4, ETV2 (Homo sapiens, UniProt O00321 1-342); details: protein: recombinant; tags: N-terminal GST; dsDNA, one strand shown
# T4 sequence: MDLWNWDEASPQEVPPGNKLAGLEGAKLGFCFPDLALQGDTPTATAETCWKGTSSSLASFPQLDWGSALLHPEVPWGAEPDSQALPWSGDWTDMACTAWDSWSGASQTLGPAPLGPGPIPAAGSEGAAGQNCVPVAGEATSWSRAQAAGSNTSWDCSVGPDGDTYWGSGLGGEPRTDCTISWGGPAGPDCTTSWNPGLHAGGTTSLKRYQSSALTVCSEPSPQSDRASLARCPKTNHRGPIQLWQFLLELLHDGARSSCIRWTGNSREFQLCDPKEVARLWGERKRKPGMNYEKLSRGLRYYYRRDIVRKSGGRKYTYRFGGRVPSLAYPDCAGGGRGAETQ
# Summary of the method: as §1
# ELF3 = target: T5, ELF3 (Homo sapiens, UniProt P78545 1-371); details: protein: recombinant; tags: N-terminal GST; dsDNA, one strand shown
# T5 sequence: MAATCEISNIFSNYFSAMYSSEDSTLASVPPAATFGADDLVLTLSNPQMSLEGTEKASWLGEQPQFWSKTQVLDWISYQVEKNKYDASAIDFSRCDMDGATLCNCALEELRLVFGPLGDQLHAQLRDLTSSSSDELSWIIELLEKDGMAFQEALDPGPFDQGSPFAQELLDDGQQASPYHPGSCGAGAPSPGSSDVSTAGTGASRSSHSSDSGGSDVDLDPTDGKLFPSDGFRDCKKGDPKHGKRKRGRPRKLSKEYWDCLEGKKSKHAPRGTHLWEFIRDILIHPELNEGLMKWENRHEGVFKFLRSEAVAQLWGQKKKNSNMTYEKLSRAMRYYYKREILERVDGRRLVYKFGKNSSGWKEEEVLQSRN
# Summary of the method: as §1
# CRX = CRX (Homo sapiens, UniProt O43186 1-299); details: protein: recombinant; tags: N-terminal GST; dsDNA, one strand shown
# Summary of the method: as §1
# ETV1 = ETV1 (Homo sapiens, UniProt P50549 1-477); details: protein: recombinant; tags: N-terminal GST; dsDNA, one strand shown
# Summary of the method: as §1
# ERF = target: T6, ERF (Homo sapiens, UniProt P50548 1-548); details: protein: recombinant; tags: N-terminal GST; dsDNA, one strand shown
# T6 sequence: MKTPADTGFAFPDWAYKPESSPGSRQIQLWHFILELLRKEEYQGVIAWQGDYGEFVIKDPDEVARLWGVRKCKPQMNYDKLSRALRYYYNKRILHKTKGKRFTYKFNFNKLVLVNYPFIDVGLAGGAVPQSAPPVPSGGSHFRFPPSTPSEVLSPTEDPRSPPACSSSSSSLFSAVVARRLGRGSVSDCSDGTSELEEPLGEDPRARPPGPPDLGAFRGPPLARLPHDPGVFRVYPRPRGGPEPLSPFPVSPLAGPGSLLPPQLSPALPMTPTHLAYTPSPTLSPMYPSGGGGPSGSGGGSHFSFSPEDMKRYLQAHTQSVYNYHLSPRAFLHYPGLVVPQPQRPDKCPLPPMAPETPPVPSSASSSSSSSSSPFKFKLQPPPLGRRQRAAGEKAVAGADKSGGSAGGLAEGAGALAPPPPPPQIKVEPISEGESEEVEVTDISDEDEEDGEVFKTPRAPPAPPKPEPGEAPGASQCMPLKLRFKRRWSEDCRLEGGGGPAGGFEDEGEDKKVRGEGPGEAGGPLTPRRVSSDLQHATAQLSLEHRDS
# Summary of the method: as §1
# ETV3L = target: T7, ETV3L (Homo sapiens, UniProt Q6ZN32 1-361); details: protein: recombinant; tags: N-terminal GST; dsDNA, one strand shown
# T7 sequence: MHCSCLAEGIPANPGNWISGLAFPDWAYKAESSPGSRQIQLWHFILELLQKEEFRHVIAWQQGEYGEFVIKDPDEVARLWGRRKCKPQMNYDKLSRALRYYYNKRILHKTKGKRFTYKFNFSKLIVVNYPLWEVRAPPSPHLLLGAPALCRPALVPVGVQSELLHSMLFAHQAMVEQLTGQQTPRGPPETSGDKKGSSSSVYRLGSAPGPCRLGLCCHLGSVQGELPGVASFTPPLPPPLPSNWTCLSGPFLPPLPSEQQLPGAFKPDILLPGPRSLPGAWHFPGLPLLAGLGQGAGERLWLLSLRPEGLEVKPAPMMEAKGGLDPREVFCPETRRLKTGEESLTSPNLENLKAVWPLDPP
# Summary of the method: as §1
# ETS2 = target: T8, ETS2 (Homo sapiens, UniProt P15036 1-469); details: protein: recombinant; tags: N-terminal GST; dsDNA, one strand shown
# T8 sequence: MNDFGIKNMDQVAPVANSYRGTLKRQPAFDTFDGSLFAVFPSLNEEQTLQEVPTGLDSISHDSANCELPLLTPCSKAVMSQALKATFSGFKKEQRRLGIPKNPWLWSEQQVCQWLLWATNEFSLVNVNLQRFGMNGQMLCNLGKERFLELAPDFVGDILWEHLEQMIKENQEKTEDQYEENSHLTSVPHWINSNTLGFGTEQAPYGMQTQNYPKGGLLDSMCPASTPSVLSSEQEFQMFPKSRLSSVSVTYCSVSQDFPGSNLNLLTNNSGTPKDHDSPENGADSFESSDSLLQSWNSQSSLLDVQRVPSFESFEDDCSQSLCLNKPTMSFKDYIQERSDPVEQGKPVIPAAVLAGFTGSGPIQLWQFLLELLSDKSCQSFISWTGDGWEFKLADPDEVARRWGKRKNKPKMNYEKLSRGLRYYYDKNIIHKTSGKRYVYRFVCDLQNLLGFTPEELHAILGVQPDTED
# Summary of the method: as §1
# SPDEF = target: T9, SPDEF (Homo sapiens, UniProt O95238 1-335); details: protein: recombinant; tags: N-terminal GST; dsDNA, one strand shown
# T9 sequence: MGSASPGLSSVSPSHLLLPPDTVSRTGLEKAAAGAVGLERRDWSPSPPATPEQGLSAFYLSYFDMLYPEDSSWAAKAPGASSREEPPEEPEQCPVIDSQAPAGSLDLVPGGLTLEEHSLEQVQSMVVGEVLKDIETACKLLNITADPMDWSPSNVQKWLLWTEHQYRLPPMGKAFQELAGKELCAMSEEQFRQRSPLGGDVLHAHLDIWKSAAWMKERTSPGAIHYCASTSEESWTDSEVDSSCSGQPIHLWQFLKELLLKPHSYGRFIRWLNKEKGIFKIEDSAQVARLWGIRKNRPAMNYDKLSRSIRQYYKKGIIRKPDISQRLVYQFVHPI
# Summary of the method: as §1
# ETV7 = target: T10, ETV7 (Homo sapiens, UniProt Q9Y603 1-341); details: protein: recombinant; tags: N-terminal GST; dsDNA, one strand shown
# T10 sequence: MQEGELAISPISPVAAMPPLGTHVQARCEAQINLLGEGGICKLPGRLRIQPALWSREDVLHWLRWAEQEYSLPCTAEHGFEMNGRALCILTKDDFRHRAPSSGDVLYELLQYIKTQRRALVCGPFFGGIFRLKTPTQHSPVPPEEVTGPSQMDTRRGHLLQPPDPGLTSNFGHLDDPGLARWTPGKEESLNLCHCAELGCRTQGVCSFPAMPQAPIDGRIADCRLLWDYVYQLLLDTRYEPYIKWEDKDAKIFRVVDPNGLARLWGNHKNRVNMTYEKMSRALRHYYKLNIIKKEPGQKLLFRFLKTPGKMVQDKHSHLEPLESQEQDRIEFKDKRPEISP
# Summary of the method: as §1
# ELF5 = target: T11, ELF5 (Homo sapiens, UniProt Q9UKW6-2 1-255); details: protein: recombinant; tags: N-terminal GST; dsDNA, one strand shown
# T11 sequence: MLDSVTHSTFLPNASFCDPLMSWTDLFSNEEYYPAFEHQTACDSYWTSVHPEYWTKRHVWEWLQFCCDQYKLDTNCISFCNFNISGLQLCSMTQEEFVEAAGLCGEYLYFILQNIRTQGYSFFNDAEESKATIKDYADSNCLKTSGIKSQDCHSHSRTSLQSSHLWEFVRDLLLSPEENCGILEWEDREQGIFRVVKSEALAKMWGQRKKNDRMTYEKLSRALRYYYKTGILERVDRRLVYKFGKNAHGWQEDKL
# Summary of the method: as §1
# ETV3 = target: T12, ETV3 (Homo sapiens, UniProt P41162-2 1-143); details: protein: recombinant; tags: N-terminal GST; dsDNA, one strand shown
# T12 sequence: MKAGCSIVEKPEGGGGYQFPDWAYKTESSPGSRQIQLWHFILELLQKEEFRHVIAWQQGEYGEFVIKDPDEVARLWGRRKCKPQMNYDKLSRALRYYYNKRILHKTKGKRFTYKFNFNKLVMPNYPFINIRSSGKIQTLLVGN
# Summary of the method: as §1
# ETV6 = ETV6 (Homo sapiens, UniProt P41212 1-452); details: protein: recombinant; tags: N-terminal GST; dsDNA, one strand shown
# Summary of the method: as §1
# CRX, sequence (O43186 whole entry): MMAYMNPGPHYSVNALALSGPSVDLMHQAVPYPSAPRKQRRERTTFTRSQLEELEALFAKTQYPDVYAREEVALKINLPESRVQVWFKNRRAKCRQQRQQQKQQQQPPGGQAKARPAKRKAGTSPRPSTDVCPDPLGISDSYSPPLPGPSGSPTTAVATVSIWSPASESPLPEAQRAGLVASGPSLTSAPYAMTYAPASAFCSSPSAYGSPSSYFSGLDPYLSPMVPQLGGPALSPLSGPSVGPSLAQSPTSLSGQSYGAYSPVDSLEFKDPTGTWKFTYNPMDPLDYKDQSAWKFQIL
# ETV6, sequence (P41212 whole entry): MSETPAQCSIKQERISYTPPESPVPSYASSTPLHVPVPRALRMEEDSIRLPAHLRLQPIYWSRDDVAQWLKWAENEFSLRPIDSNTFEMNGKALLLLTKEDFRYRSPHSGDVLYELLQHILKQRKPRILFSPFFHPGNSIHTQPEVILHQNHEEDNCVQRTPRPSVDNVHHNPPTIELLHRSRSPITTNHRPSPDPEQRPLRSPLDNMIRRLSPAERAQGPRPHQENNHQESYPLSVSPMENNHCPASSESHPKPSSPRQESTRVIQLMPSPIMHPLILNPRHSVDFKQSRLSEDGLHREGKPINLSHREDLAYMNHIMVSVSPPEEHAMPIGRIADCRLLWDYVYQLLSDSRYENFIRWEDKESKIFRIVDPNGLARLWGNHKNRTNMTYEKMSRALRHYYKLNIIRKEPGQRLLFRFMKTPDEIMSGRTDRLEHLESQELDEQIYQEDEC
# ETV5, sequence (P41161 whole entry): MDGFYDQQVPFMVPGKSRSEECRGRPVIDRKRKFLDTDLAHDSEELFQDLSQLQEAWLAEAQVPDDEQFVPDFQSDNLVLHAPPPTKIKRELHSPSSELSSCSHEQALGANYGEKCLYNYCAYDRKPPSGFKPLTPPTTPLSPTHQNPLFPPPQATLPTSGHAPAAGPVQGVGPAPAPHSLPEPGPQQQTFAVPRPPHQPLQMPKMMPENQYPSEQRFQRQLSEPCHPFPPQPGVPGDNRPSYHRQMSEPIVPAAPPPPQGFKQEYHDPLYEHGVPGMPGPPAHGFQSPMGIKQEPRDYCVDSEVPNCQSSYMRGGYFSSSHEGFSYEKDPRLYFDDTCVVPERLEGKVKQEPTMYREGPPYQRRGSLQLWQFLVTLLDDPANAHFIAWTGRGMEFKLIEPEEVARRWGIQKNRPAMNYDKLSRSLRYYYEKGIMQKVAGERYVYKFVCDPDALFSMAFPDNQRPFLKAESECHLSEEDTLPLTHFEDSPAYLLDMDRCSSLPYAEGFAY
# ETV1, sequence (P50549 whole entry): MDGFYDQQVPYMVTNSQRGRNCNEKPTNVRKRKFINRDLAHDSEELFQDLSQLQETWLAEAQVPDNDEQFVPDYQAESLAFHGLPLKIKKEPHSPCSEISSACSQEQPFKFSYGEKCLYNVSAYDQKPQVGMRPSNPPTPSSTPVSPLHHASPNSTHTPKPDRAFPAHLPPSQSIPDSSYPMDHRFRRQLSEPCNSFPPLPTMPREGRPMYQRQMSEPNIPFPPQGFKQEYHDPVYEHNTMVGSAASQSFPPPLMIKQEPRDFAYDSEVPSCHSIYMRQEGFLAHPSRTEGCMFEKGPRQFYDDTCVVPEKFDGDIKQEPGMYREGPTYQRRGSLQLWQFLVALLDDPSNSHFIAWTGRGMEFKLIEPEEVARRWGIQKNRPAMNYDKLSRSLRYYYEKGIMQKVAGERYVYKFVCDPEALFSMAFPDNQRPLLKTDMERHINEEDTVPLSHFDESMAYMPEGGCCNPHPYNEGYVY
# HSF1, sequence (Q00613 whole entry): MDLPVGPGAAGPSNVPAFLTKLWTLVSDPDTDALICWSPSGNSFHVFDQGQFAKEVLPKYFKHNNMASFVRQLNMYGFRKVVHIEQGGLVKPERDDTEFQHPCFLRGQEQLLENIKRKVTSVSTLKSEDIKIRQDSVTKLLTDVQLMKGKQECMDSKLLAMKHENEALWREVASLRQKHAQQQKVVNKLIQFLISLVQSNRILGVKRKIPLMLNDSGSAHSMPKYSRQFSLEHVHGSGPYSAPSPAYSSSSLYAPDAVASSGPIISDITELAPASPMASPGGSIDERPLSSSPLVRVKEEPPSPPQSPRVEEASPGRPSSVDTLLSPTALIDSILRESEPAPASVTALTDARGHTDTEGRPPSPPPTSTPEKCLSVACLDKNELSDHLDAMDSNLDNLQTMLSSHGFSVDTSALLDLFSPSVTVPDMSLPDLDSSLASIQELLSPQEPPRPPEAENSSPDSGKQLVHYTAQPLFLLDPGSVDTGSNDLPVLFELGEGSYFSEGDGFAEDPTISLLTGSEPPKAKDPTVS
# ELF4, sequence (Q99607 whole entry): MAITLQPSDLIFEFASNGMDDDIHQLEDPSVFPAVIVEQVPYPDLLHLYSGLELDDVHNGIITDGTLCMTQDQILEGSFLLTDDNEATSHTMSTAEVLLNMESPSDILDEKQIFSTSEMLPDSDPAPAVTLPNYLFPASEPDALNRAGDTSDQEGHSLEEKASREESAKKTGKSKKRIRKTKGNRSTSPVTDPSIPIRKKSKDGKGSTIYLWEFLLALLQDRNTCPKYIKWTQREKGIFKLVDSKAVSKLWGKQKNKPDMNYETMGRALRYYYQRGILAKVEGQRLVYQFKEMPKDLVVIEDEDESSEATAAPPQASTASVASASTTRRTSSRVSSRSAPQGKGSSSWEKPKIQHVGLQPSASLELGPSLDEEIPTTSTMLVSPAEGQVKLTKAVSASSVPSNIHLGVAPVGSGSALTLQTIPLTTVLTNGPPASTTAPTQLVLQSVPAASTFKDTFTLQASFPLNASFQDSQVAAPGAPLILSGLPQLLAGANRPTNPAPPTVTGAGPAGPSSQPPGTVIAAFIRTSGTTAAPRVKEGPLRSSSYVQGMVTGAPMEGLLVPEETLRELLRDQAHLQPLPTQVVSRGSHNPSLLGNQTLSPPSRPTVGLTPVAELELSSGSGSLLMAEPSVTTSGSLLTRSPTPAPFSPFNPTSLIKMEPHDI
sequence,measurement,setting,value
TTCTTC,binding signal,FEV,"1.66 fold enrichment (6-mer frequency, TF over GST control)"
same,binding signal,ETV5,"1.87 fold enrichment (6-mer frequency, TF over GST control)"
same,binding signal,HSF1,"2.07 fold enrichment (6-mer frequency, TF over GST control)"
same,binding signal,SPIC,"1.74 fold enrichment (6-mer frequency, TF over GST control)"
same,binding signal,ELF4,"1.81 fold enrichment (6-mer frequency, TF over GST control)"
same,binding signal,ELK4,"1.69 fold enrichment (6-mer frequency, TF over GST control)"
same,binding signal,ETV2,"1.83 fold enrichment (6-mer frequency, TF over GST control)"
same,binding signal,ELF3,"1.74 fold enrichment (6-mer frequency, TF over GST control)"
same,binding signal,CRX,"1.44 fold enrichment (6-mer frequency, TF over GST control)"
same,binding signal,ETV1,"1.9 fold enrichment (6-mer frequency, TF over GST control)"
same,binding signal,ERF,"1.78 fold enrichment (6-mer frequency, TF over GST control)"
same,binding signal,ETV3L,"1.83 fold enrichment (6-mer frequency, TF over GST control)"
same,binding signal,ETS2,"1.7 fold enrichment (6-mer frequency, TF over GST control)"
same,binding signal,SPDEF,"1.72 fold enrichment (6-mer frequency, TF over GST control)"
same,binding signal,ETV7,"1.7 fold enrichment (6-mer frequency, TF over GST control)"
same,binding signal,ELF5,"2.02 fold enrichment (6-mer frequency, TF over GST control)"
same,binding signal,ETV3,"1.8 fold enrichment (6-mer frequency, TF over GST control)"
same,binding signal,ETV6,"1.93 fold enrichment (6-mer frequency, TF over GST control)"
